Data on three compounds can be found in PubChem BioAssay (Tox21).

SMILES strings stand for the structures. Records with an inconclusive call do not appear. Values without a mark were called inactive. The call rests on the fitted dose curve; in most records, active means well fitted activation curve with a large enough effect in the repeat runs; inconclusive means weak or mixed curves; inactive means flat fitted curve, though single readings scatter.
On the % scale 0 is the no-effect control and ±100 the full control effect.

The target in the assay is Nuclear receptor subfamily 1 group I member 2 (Homo sapiens) (UniProt O75469). Nature of the assay: Human pregnane X receptor (PXR) activation by small molecules, qHTS assay (AID 1346985). Further: nearly all actives have a fitted effect of over 40% in size. The following applies: DPX-2 HepG2 CYP3A4-luciferase, 24 h; series mostly up to 38.3 µM; activation: at the top concentration. The gist of the method:
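DPX-2 cells (HepG2 co-transfected with a PXR response element and a CYP3A4-promoter luciferase construct) were seeded at 2,000 per well, rested 5 hr at 37C, then exposed to DMSO-dissolved compounds for 24 hr. Activation was read as luciferase luminescence.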
(In general: qHTS replaces the single test concentration by a dilution series.)
Regarding `CN=C1C=CC(=C(c2ccc(N(C)C)cc2)c2ccc(N(C)C)cc2)C=C1`, the “activation” value is -21.8%.
With `CCCCCCCCCCCC(=O)N(CCO)CCO` the figure was -8.55%; with `O=C(O)c1cc(N=Nc2ccc(O)c(C(=O)O)c2)ccc1O`, 1.46%.
